From PubChem
UHRF1 binding: UHRF1 methylated DNA binding inhibitors, primary screen, counter-screen for MBD2 inhibitor project, biochemical, TR-FRET, human UHRF1, single concentration; E3 ubiquitin-protein ligase UHRF1 (Homo sapiens), Q96T88; UHRF1 binding to methylated oligo; inhibition, % at 4.4 µM; 0.75% of 370,000 active; AID 687016, 2013; in the data active = inhibition above about 21%;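 note: UHRF1 SRA domain binding a hemimethylated CpG hairpin DNA probe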
Target sequence (Q96T88 whole entry, looked up, the tested form may be a part): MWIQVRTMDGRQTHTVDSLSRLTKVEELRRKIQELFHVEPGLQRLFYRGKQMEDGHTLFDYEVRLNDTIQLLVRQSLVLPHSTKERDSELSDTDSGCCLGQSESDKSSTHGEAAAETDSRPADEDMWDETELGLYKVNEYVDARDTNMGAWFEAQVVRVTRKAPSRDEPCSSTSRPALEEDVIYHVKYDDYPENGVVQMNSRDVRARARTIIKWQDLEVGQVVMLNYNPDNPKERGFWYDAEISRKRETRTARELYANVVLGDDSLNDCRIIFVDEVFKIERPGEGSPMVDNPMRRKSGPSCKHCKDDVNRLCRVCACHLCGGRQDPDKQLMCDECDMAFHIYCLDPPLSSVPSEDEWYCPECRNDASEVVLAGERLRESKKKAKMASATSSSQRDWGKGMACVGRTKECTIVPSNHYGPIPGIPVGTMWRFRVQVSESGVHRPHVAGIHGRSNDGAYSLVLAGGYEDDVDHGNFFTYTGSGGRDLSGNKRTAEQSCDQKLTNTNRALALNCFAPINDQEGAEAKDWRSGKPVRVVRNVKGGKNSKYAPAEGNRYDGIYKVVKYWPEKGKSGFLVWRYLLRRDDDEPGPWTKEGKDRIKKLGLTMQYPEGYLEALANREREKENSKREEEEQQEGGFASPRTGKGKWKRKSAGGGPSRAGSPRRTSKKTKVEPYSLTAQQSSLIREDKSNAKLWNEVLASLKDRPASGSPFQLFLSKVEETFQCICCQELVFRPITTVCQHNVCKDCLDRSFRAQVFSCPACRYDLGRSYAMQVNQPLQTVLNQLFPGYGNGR
MBD2 DNA inh: inhibitors of MBD2 binding to methylated DNA, primary screen, biochemical, TR-FRET, DNA-binding domain, human; 0.31% of 370,000 active; inhibition, % at 4.4 µM; AID 686964, 2013; MBD2 binding to methylated oligonucleotide; in the data active = inhibition above about 13%
LEDGF integ inh: blockers of LEDGF/p75-dependent integrase strand transfer – biochemical, TR-FRET, high throughput, primary screen. TR-FRET IN-LEDGF/p75 DNA integration, Eu/Cy5. inhibition, % at 3.7 µM. 0.64% of 370,000 active;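 active = inhibition above the screen-wide mean plus 3 SD, cut at about 13% in these data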;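 note: signal is the Cy5 over europium emission ratio at 671 and 618 nm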
PRMT1 FP inh: PRMT1 methyltransferase inhibitors, primary screen, biochemical, fluorescence polarization; Protein arginine N-methyltransferase 1 (Homo sapiens), Q99873; recombinant PRMT1, activity-based probe fluorescence polarization; inhibition, % at 2.79 µM; 1.3% of 370,000 active;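 active = inhibition above about 21% made by adding two undisclosed values, limit read from the data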
IN multimer up: HIV-1 IN multimer formation enhancers, counter-screen for LEDGF/p75 integration inhibitor project, biochemical, TR-FRET. activation, % at 7.7 µM. shares compounds with LEDGF integ inh. AID 1053131, 2014. TR-FRET HIV-1 integrase multimerization. 17% of 2,000 active; in the data active = activation above about 8.9%
TRFRET interf: TR-FRET optical interference artefacts, confirmation, artefact control for LEDGF/p75-dependent integration inhibitor project, biochemical, HIV-1 IN multimerization | TR-FRET optical interference counterscreen | shares compounds with LEDGF integ inh | 2,000 tested, under 10 active | inhibition, % at 7.7 µM | AID 1053135, 2014;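 active = inhibition above the mean over all tested compounds plus 3 SD, which no compound reached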
LEDGF integ conf: inhibitors of HIV-1 IN-LEDGF/p75 DNA integration, confirmation, biochemical, TR-FRET; TR-FRET LEDGF/p75-dependent HIV-1 integration; inhibition, % at 3.7 µM; AID 1053136, 2014; shares compounds with LEDGF integ inh; 36% of 2,000 active; in the data active = inhibition above about 14%
A number is an active result. Sampled rows, rich in hits. Any-hit rate of the full collection: about 2.5%.

For O=C(NCCN1CCOCC1)N1c2ccccc2Sc2ccccc21 the results were UHRF1 binding inactive, MBD2 DNA inh inactive, LEDGF integ inh inactive and PRMT1 FP inh inactive.
`Cc1cccc(C(=O)NCCC(=O)NCc2ccccc2Cl)c1` gave UHRF1 binding inactive, MBD2 DNA inh inactive, LEDGF integ inh inactive and PRMT1 FP inh inactive.
For O=C(NC1CCCCCC1)c1cccnc1Sc1ccccc1 the results were UHRF1 binding inactive, MBD2 DNA inh inactive, LEDGF integ inh 24, PRMT1 FP inh inactive, IN multimer up inactive, TRFRET interf inactive and LEDGF integ conf inactive.
S=C(NCc1ccccc1)NCc1cccc(CNC(=S)NCc2ccccc2)c1 was read as UHRF1 binding inactive, MBD2 DNA inh inactive, LEDGF integ inh 44, PRMT1 FP inh inactive, IN multimer up inactive, TRFRET interf inactive and LEDGF integ conf inactive.
For O=c1cc(-c2cccc([N+](=O)[O-])c2)[nH][nH]1 the results were UHRF1 binding inactive, MBD2 DNA inh inactive, LEDGF integ inh 22, PRMT1 FP inh inactive, IN multimer up inactive, TRFRET interf inactive and LEDGF integ conf inactive.
CC(=O)c1ccc(S(=O)(=O)N2CCC(C(=O)Nc3ncc(C)s3)CC2)cc1 was read as UHRF1 binding inactive, MBD2 DNA inh inactive, LEDGF integ inh inactive and PRMT1 FP inh inactive.
CC(C)(C)S(=O)N1Cc2ccc(CO)cc2[C@@H]1CCO (some centres not stated) was read as UHRF1 binding inactive, MBD2 DNA inh inactive, LEDGF integ inh inactive and PRMT1 FP inh inactive.
O=C(NCc1cccc(Cl)c1)c1ccc(CS(=O)Cc2ccc(Cl)cc2)o1 (configuration not stated) was read as UHRF1 binding inactive, MBD2 DNA inh inactive, LEDGF integ inh inactive and PRMT1 FP inh inactive.
For CN=c1scc(-c2ccccc2F)n1/N=C/c1ccc[nH]1 the results were UHRF1 binding inactive, MBD2 DNA inh inactive, LEDGF integ inh inactive and PRMT1 FP inh inactive.
`Cc1ccc(NC(=O)/C(=C\c2ccco2)NC(=O)c2ccco2)cc1` gave UHRF1 binding inactive, MBD2 DNA inh inactive, LEDGF integ inh inactive and PRMT1 FP inh inactive.
Screening N#Cc1c(N)[nH]c(C(=O)c2ccccc2)c1-c1ccccc1Br returned UHRF1 binding inactive, MBD2 DNA inh inactive, LEDGF integ inh 31.9, PRMT1 FP inh inactive, IN multimer up inactive, TRFRET interf inactive and LEDGF integ conf inactive.
For CN(CC(=O)Nc1ccc(Cl)c(S(=O)(=O)N2CCOCC2)c1)C(=O)c1ccc(C#N)cc1 the results were UHRF1 binding inactive, MBD2 DNA inh inactive, LEDGF integ inh inactive and PRMT1 FP inh inactive.
For COc1ccc(-n2[nH]c(C)cc2=O)cc1 the results were UHRF1 binding inactive, MBD2 DNA inh inactive, LEDGF integ inh 19, PRMT1 FP inh inactive, IN multimer up inactive, TRFRET interf inactive and LEDGF integ conf inactive.
O=C(NCCN1CCCC1)C1CC(=O)N(C2CCCCC2)C1 (configuration not stated) was read as UHRF1 binding inactive, MBD2 DNA inh inactive, LEDGF integ inh 26, PRMT1 FP inh inactive, IN multimer up inactive, TRFRET interf inactive and LEDGF integ conf inactive.
O=C(CCSCc1cccc(Cl)c1)NC1CCCC1 was read as UHRF1 binding inactive, MBD2 DNA inh inactive, LEDGF integ inh 51, PRMT1 FP inh inactive, IN multimer up inactive, TRFRET interf inactive and LEDGF integ conf inactive.
For COc1ccc(-n2nc(C(=O)O)cc2-c2ccccc2)cc1 the results were UHRF1 binding inactive, MBD2 DNA inh inactive, LEDGF integ inh 29, PRMT1 FP inh inactive, IN multimer up inactive, TRFRET interf inactive and LEDGF integ conf inactive.
O=c1c2ccccc2nc2n1CCC2 was read as UHRF1 binding inactive, MBD2 DNA inh inactive, LEDGF integ inh 15.2, PRMT1 FP inh inactive, IN multimer up inactive, TRFRET interf inactive and LEDGF integ conf 33.8.
COc1ccccc1NC(=O)COC(=O)c1cc2c(s1)CCC2 was read as UHRF1 binding inactive, MBD2 DNA inh inactive, LEDGF integ inh inactive and PRMT1 FP inh inactive.
Cc1nnc(NC(=O)CSc2nnc(-c3ccccc3)n2C)s1 was read as UHRF1 binding inactive, MBD2 DNA inh inactive, LEDGF integ inh 18, PRMT1 FP inh inactive, IN multimer up inactive, TRFRET interf inactive and LEDGF integ conf inactive.
Screening CN(C)c1ccc(O)c2c1CC1CC3[C@@H](N(C)C)C(=O)C(C(N)=O)C(=O)[C@]3(O)C(=O)C1C2=O (some centres not stated) returned UHRF1 binding inactive, MBD2 DNA inh inactive, LEDGF integ inh 37, PRMT1 FP inh inactive, IN multimer up inactive, TRFRET interf inactive and LEDGF integ conf inactive.
O=C1c2ccccc2C(=O)N1/N=C/c1ccc(O)c(O)c1 was read as UHRF1 binding inactive, MBD2 DNA inh inactive, LEDGF integ inh 30, PRMT1 FP inh inactive, IN multimer up 23, TRFRET interf inactive and LEDGF integ conf 59.
CSc1nc(C)c(C(=O)Nc2ccccc2)c(-c2ccco2)c1C#N was read as UHRF1 binding inactive, MBD2 DNA inh inactive, LEDGF integ inh inactive and PRMT1 FP inh inactive.
For Oc1ccc(NCc2cccc(OCc3ccc(F)cc3)c2)cc1 the results were UHRF1 binding inactive, MBD2 DNA inh inactive, LEDGF integ inh 14, PRMT1 FP inh inactive, IN multimer up inactive, TRFRET interf inactive and LEDGF integ conf 26.
CN(C)S(=O)(=O)c1cccc(NC(=O)C2CCCN(C(=O)c3ccc(Cl)cc3)C2)c1 (configuration not stated) was read as UHRF1 binding inactive, MBD2 DNA inh inactive, LEDGF integ inh inactive and PRMT1 FP inh inactive.
Cc1[nH]c(=O)[nH]c1C(=O)CCCCC(=O)O was read as UHRF1 binding inactive, MBD2 DNA inh inactive, LEDGF integ inh 73, PRMT1 FP inh inactive, IN multimer up inactive, TRFRET interf inactive and LEDGF integ conf 60.
For COC(=O)c1cc(S(=O)(=O)Nc2cccc(-c3ccno3)c2)c[nH]1 the results were UHRF1 binding inactive, MBD2 DNA inh inactive, LEDGF integ inh inactive and PRMT1 FP inh inactive.
`CC(=O)Nc1cc(-c2cccnc2)cn2c(-c3ccc(F)cc3)cnc12` gave UHRF1 binding inactive, MBD2 DNA inh inactive, LEDGF integ inh inactive and PRMT1 FP inh inactive.
CCOc1cc(C(=O)Nc2ccc(C)cc2C)ccc1OCC(=O)N1CCCCC1 was read as UHRF1 binding inactive, MBD2 DNA inh inactive, LEDGF integ inh inactive and PRMT1 FP inh inactive.
